The values that follow come from PubChem BioAssay AID651965 (National Center for Advancing Translational Sciences (NCATS), 2013).

The whole screen tested about 340,000 compounds, of which about 6,400 (1.9%) were called active. Inconclusive results (about 4%) are left out. The entries come from a sample that favours actives as a whole. A number with no mark means an inactive call. Calls follow the shape of the dose curve; as a rule, active = well fitted falling curve with a large enough effect; inconclusive = small, poorly fitted or top-dose-only effect; inactive = no such curve, though single readings can be large or run the other way.
Potency is read from the fitted curve at half-maximal effect.

Sequence of ATP-dependent Clp protease proteolytic subunit (Bacillus subtilis (strain 168)) (P80244 whole entry, looked up): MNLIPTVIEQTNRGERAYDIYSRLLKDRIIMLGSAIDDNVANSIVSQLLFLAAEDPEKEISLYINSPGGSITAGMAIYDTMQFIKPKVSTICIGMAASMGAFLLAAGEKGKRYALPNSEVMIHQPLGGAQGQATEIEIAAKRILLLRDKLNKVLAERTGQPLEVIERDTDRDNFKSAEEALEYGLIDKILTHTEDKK

In the assay the target is ATP-dependent Clp protease proteolytic subunit (Bacillus subtilis (strain 168)) (UniProt P80244). Briefly: qHTS Assay for Activators of ClpP. Also: the source files actives as falling curves though it sought activators and does not explain the sign; nearly all actives have a fitted effect of over 65% in size. As to conditions: purified B. subtilis ClpP, FRET peptide cleavage, 20 min; series mostly up to 57.5 µM; activity change, negative = active: at the top concentration. From the text:
The Clp protease proteolytic subunit (ClpP) is the core unit of the Clp complex belonging to the peptidase family S14 that hydrolyzes protein into small peptides in the presence of ATP and magnesium. It is ubiquitously expressed and is the major protease in bacteria. […] Unlike common antibiotics that simply interfere with the essential enzyme activity, ADEP binding activates the ClpP core in the absence of the regulatory Clp-ATPases leading to uncontrolled proteolysis and eventually cell death. Activators binding to the docking site on ClpP can also block formation of the ClpXP and ClpA/C-P holoenzyme complexes interfering with the normal biological functions of ClpP and thus have the potential to become new anti-microbials.
To identify activators of ClpP, a FRET based quenching reversal assay was developed using a purified B. subtilis ClpP and a decapeptide substrate (FRET-FV). The FRET-FV is tagged with a fluorescent molecule amino benzoic acid (donor) at the N-terminus and a nitrotyrosine quencher (acceptor) at the C-terminus. FRET-FV cleaves upon activation of ClpP with ADEP treatement and reverses the quenching effect of the nitrotyrosine causing an increase in fluorescence emission signal at 430nm. This assay was used to screen the Molecular Libraries Small Molecule Repository (MLSMR).
NIH Molecular Libraries Probe Production Centers Network [MLPCN]
NIH Chemical Genomics Center [NCGC]
Assay Submitter (PI): Michael Maurizi, National Cancer Institute
Two and a half microL/well of purified enzyme solution (final concentrations 10 microg/mL B. subtilis ClpP in 100 mM Tris/HCl pH8, 100 mM KCl, 0.05% low protease BSA, 2.5% glycerol, 0.01% Tween-20 buffer) was dispensed into 1536-well assay plates (Greiner, black solid, medium-binding plates) with Aurora Discovery BioRAPTR Flying Reagent Dispenser (FRD, Beckton-Dickenson). Compound solution (23 nL) was transferred to the assay plate using Kalypsys pin tool equipped with a 1536-pin tool. […] FRET signals at time 0 and after 20 min room temperature incubation were obtained using the PerkinElmer Envision plate reader with 320nm excitation and 430nm emission filters. Delta FRET value (Time 20 - Time 0) was calculated and normalized to the delta FRET value of positive control ADEP (5.8 microM final concentration) and negative control DMSO and no enzyme wells.
Background: In qHTS, concentration-response curves come from the screen itself.
In the case of `CCOc1ccc(-c2cc(C)n3nc(C(=O)Nc4ccc(C)c(C)c4)cc3n2)cc1`, the Potency is 3.55 µM (active).

On to `Cc1cccc(-n2c(C)nc3cc(C(=O)N4CCC5(CC4)OCCO5)ccc32)c1`, for which the “activity change, negative = active” value is 0.319%.

Turning to `CN1CCN(C(=S)SCC(=O)Nc2ccc(Cl)cc2C(=O)c2ccccc2)CC1`, the “activity change, negative = active” value was -6.56%.

With `CCN(CC)CCOC(=O)c1cc2cc(COC)ccc2o1`, the Potency is 28.2 µM (active).

Turning to `CC1C(=O)OC2CCN3CC=C(COC(=O)C(C)(O)C1(C)O)C23` (centres undefined), the “activity change, negative = active” value is 1.37%.

With `O=C(NCC1=C(c2ccc3ccccc3c2)C[C@@H]2CC[C@H]1N2Cc1ccco1)c1cccs1`, the “activity change, negative = active” value is -4.42%.

On to `CCN1CCN(C(=O)Cc2coc3cc(C)cc(C)c23)CC1`, for which the “activity change, negative = active” value was -1.96%.

Take `Cc1nc2nc(C)c(CCC(=O)N3CCC4(CC3)OCCO4)c(C)n2n1`: the “activity change, negative = active” value was -4.83%.

Take `Cc1cc(OCc2cc(C(=O)O)oc2C)c2c3c(c(=O)oc2c1)CCCC3`: the Potency is 28.2 µM (active).

With `Cc1ccc(Cn2c(C)c3cnn(CC(=O)N4CCC5(CC4)OCCO5)c(=O)c3c2C)cc1`, the “activity change, negative = active” value is -24.5%.

On to `CC(=O)NCC1=C(c2ccc3ccccc3c2)C[C@@H]2CC[C@H]1N2Cc1ccco1`, for which the “activity change, negative = active” value is -3.56%.

As for `CN(C)C(=O)Oc1ccc2c(c1)O/C(=C\c1ccccc1)C2=O`, the “activity change, negative = active” value was -10.7%.

With `ClCCN(CCCl)c1ccc(C=Nc2ccc(/C=C/c3ccnc4ccccc34)cc2)cc1`, the “activity change, negative = active” value was -13.1%.

In the case of `COC(=O)C[C@H]1CC[C@H]2NC[C@@H](O)COC[C@@H]2O1`, the “activity change, negative = active” value was -0.23%.

`O=P(OC1=CCCCC1)(c1ccccc1)c1ccccc1`: the “activity change, negative = active” value was -2.65%.

`CC(=CCOc1ccc2ccc(=O)oc2c1)C1=CC(=O)C(C)(C)O1`: the “activity change, negative = active” value was 4.52%.

Take `O=C(CCCn1c(=O)[nH]c2cc(Cl)ccc2c1=O)N1CCC2(CC1)OCCO2`: the Potency was 28.2 µM (active).

Turning to `Cc1ccc(-c2cc(C(=O)N3CCC4(CC3)OCCO4)no2)cc1`, the “activity change, negative = active” value was -4.99%.

`CCOC(=O)[C@]12Cc3ccccc3[C@H]1N(C1CCCCC1)C(=O)c1cc(OC)ccc12`: the “activity change, negative = active” value is -3.18%.

As for `COc1cccc(C(c2nnnn2-c2ccc3c(c2)OCCO3)N2CCC3(CC2)C(=O)NCN3c2ccccc2)c1OC` (centres undefined), the “activity change, negative = active” value is -2.09%.

`O=c1c2ccccc2[nH]c(=S)n1-c1cccc(Cl)c1`: the “activity change, negative = active” value was -18.2%.

In the case of `COC(=O)C1=C(c2ccccc2)C[C@@H]2CC[C@H]1N2C(=O)NCc1ccco1`, the “activity change, negative = active” value was 0.913%.

Turning to `CCOc1ccc(CNC(=O)c2cccc(Nc3nc4ccccc4n4nnnc34)c2)cc1OC`, the “activity change, negative = active” value is 1.78%.

Regarding `C[C@H]1CN([C@@H](C)CO)C(=O)CCCn2nncc2CO[C@H]1CN(C)C(=O)Oc1ccccc1`, the “activity change, negative = active” value is 1.9%.

Regarding `CN(C)C(=O)Oc1ccc(OCc2cccc[n+]2C)cc1`, the “activity change, negative = active” value is 0.542%.

For the compound `COc1ccc(NC(=O)N2CCC3(CC2)OCCO3)c(OC)c1`, the “activity change, negative = active” value is 0.147%.

Regarding `CCOC(=O)c1c(N)n(CCN2CCOCC2)c2nc3ccccc3nc12`, the Potency is 25.1 µM (active).

Consider `COc1ccc(-n2nnnc2C(c2cccc3ccccc23)N2CCC(n3c(=O)[nH]c4ccccc43)CC2)cc1` (centres undefined), for which the “activity change, negative = active” value was 0.35%.

On to `COC(=O)C1=C(c2ccc(OCc3ccccc3)cc2)C[C@@H]2CC[C@H]1N2C(=O)NCc1cccc(F)c1`, for which the “activity change, negative = active” value is -7.83%.

In the case of `CC(C(=O)Nc1ccc(Cl)cc1Cl)N1CC=C(c2ccccc2)CC1` (centres undefined), the Potency was 28.2 µM (active).

As to `COc1ccc(-c2nc(CS(=O)CC(=O)N3CCC4(CC3)OCCO4)c(C)o2)cc1` (centres undefined), the Potency is 31.6 µM (active).

As for `O=C(c1cc(-c2ccncc2)nc2ccccc12)N1CCC2(CC1)OCCO2`, the Potency was 28.2 µM (active).

Turning to `Cc1ncoc1C(=O)NCC1=C(c2cccc3ccccc23)C[C@@H]2CC[C@H]1N2Cc1ccco1`, the “activity change, negative = active” value is 1.72%.

Turning to `COc1cc([C@@H]2c3cc4c(cc3[C@H](OC(C)=O)[C@H]3COC(=O)[C@H]23)OCO4)cc(OC)c1OC`, the “activity change, negative = active” value was -0.0541%.

Consider `COC(=O)COc1cc(C)cc2oc(=O)c3c(c12)CCCC3`, for which the “activity change, negative = active” value was -15.8%.

Regarding `c1ccc(N2Cc3ccccc3-n3nncc3C2)nc1`, the “activity change, negative = active” value was 0.135%.

Take `CCOC(=O)c1cccc(C2=C(CNC(=O)c3ccncc3)[C@H]3CC[C@@H](C2)N3Cc2ccccc2)c1`: the “activity change, negative = active” value is -2.63%.

Turning to `CSCCC(c1nnnn1C(C)(C)C)N1CCC(n2c(=O)[nH]c3ccccc32)CC1` (centres undefined), the “activity change, negative = active” value was -3.84%.

As to `COc1ccc(NC(=O)N2Cc3ccccc3-n3nncc3C2)cc1`, the “activity change, negative = active” value was -1.49%.

On to `O=C(c1cc(S(=O)(=O)N2CCOCC2)ccc1F)N1CCC2(CC1)OCCO2`, for which the “activity change, negative = active” value is 0.465%.

Regarding `CCOC(=O)c1c(-c2ccccc2)oc2ccc(OC(=O)N(C)C)cc12`, the Potency was 3.16 µM (active).

In the case of `S=C(NCCc1ccccc1)N1Cc2cc(N3CCOCC3)ccc2-n2nncc2C1`, the “activity change, negative = active” value is -8.95%.

Consider `COC1C(O)C(C)OC(OC2CCC3(C=O)C(CCC4C3CCC3(C)C(C5=CC(=O)OC5)CCC43O)C2)C1O` (centres undefined), for which the “activity change, negative = active” value is 0.46%.

Consider `O=c1[nH]c2ccccc2n1C1CCN(C(c2ccccc2)c2nnnn2Cc2ccccc2)CC1` (centres undefined), for which the “activity change, negative = active” value is 1.83%.

As to `COc1cc(C(=O)N2Cc3ccc(Br)cc3-n3nncc3C2)cc(OC)c1OC`, the “activity change, negative = active” value is -0.434%.

As to `COc1ccc(S(=O)(=O)NCc2ccc(C(=O)N3CCC4(CC3)OCCO4)cc2)cc1`, the “activity change, negative = active” value is 0.386%.

For the compound `O=C(Nc1ccc(Cl)cc1C(=O)c1ccccc1)c1cc(Cl)cc(Cl)c1`, the “activity change, negative = active” value is 0.79%.

With `CCOC(=O)c1c(N)n(Cc2ccccc2)c2nc3ccccc3nc12`, the Potency was 28.2 µM (active).

As to `c1cc2c(cc1C1OCC3C(c4ccc5c(c4)OCO5)OCC13)OCO2` (centres undefined), the “activity change, negative = active” value was 0.351%.

Turning to `COC(=O)C1=C(c2ccc(OCc3ccccc3)cc2)C[C@@H]2CC[C@H]1N2C(=O)NCc1ccc(Cl)cc1`, the “activity change, negative = active” value was -5.51%.

Turning to `O=c1[nH]c2ccccc2n1C1CCN(C(c2ccnc3ccccc23)c2nnnn2Cc2ccccc2)CC1` (centres undefined), the “activity change, negative = active” value is 1.32%.

For the compound `CCC(C)(O)C(=O)OC1C(=O)OC2CC3C(C)=CC(=O)C(O)C3(C)C3C4(O)OCC23C1C(C)C4O` (centres undefined), the “activity change, negative = active” value is -2.2%.

Regarding `O=C(O)/C=C/c1ccc2c(c1)OCO2`, the “activity change, negative = active” value is 4.44%.

With `CCOC(=O)[C@]12Cc3cc(OC)ccc3[C@H]1N(C(C)C)C(=O)c1ccccc12`, the “activity change, negative = active” value is 1.13%.

Regarding `COc1cc(Cn2c(N)c(C(=O)NCc3ccco3)c3nc4ccccc4nc32)cc(OC)c1OC`, the Potency was 28.2 µM (active).

Consider `CC(=O)OC1C2(CC3N4C(=O)C5(CO)SSC4(CC31O)C(=O)N5C)OC(C)C(C)(C)C2=O` (centres undefined), for which the “activity change, negative = active” value is -1.51%.

Regarding `COc1ccc(C2C=C(C)Oc3c2c(=O)oc2ccccc32)cc1OC` (centres undefined), the “activity change, negative = active” value was -6.26%.

Regarding `C[C@H]1CN([C@@H](C)CO)C(=O)CCCn2nncc2CO[C@H]1CN(C)C(=O)Oc1cccc2ccccc12`, the “activity change, negative = active” value was 2.28%.

Turning to `CCn1cc(CN2CCCC(C(=O)c3cccc(C(F)(F)F)c3)C2)cn1` (centres undefined), the “activity change, negative = active” value was -2.07%.

In the case of `Fc1ccc(C2N3CCCN23)cc1` (centres undefined), the Potency was 28.2 µM (active).

Consider `O=C(NC1CCCCC1)N1Cc2cc(N3CCCCC3)ccc2-n2nncc2C1`, for which the “activity change, negative = active” value is -3.37%.

For the compound `CC/C(=N\NC(=O)c1ccccc1O)c1c(O)n(Cc2ccccc2)c(=O)[nH]c1=O`, the “activity change, negative = active” value was -20.7%.

As for `O=C(c1cc2nc(-c3ccccc3)cc(-c3ccccc3)n2n1)N1CCC2(CC1)OCCO2`, the Potency was 35.5 µM (active).

For `O=C(c1ccccc1[N+](=O)[O-])N1CCC2(CC1)OCCO2`, the “activity change, negative = active” value is 1.83%.
